The source of these data is PubChem BioAssay AID372 (MTDP, 2006).

The structures appear in SMILES notation. The whole screen tested about 100,000 compounds, of which about 770 (0.77%) were called active. For the sample, actives were picked, then their nearest neighbours and some compounds at random. Unmarked numbers belong to inactive results. No stated cut-off is given here; in the data, active means inhibition above about 50%; inactive means the rest.

The assay deals with Gag-Pol polyprotein (Human immunodeficiency virus type 1 group M subtype B (isolate HXB2)) (UniProt P04585). Briefly: RNase H inhibition, HIV 1 Gag Pol polyprotein, FRET biochemical assay, screening (AID 372). The note with it: HIV-1 RT RNase H, FRET RNA/DNA substrate fluorescence; at 10 µM; hits give high values.
With `COc1ccc(N(CC(=O)NCc2ccccn2)S(=O)(=O)c2ccccc2[N+](=O)[O-])c(OC)c1`, the inhibition was 4%.

On to `O=[N+]([O-])c1ccccc1S(=O)(=O)Nc1ccc(S(=O)(=O)N2CCOCC2)cc1`, for which the inhibition was 51% (active).

As for `CC(=O)c1cccc(NC(=O)c2ccc(OC3CSC3)cc2)c1`, the inhibition was 8%.

As to `COc1ccc(/C=C(\C#N)c2nc(-c3ccc(OC)c(OC)c3)cs2)cc1O`, the inhibition was 25%.

Regarding `COC(=O)C1=C(C(=O)OC)SC(=C2C(=S)C(C)(C)N(C(=O)/C=C/c3ccc(OC)cc3)c3ccc(C)cc32)S1`, the inhibition is 22%.

For `COc1ccc(CNC(=O)C(=O)NCc2ccc(Cl)cc2)cc1`, the inhibition is 15%.

Turning to `Cc1cc(=O)[nH]c(N/N=C/c2cccnc2)n1`, the inhibition is 0%.

Turning to `C=CCn1c(CCCN2C(=O)c3cccc4cccc(c34)C2=O)nnc1SC/C=C/c1ccccc1`, the inhibition was 8%.

Take `COc1ccccc1OCCOc1ccc(C=NNC(=S)Nc2ccccc2)cc1OC`: the inhibition is 5%.

As to `Cc1ccc(C)n1-c1ccc(C(=O)O)cc1O`, the inhibition was 8%.

Consider `C=CCOc1cccc(/C=N/NC(=O)C(=O)Nc2ccc(C)c(C)c2)c1`, for which the inhibition is 1%.

With `O=C(COc1ccc(Br)cc1Cl)Nc1ccccc1Cl`, the inhibition was 31%.

For the molecule `COc1cc(/C=C2\SC(=S)N(NC(=O)c3ccc(O)c(OC)c3)C2=O)ccc1O`, the inhibition is 34%.

On to `COc1ccc(C(=O)/C=C/c2ccc(NC(=O)c3ccc(I)cc3)cc2)cc1`, for which the inhibition is 60% (active).

Turning to `Cc1ccc(/C=C2/SC(=S)N(CCC(=O)Nc3ccc(Br)cc3)C2=O)cc1`, the inhibition is 0%.

On to `CC(C)c1cc(C(C)C)c(S(=O)(=O)NNC(=O)c2ccncc2)c(C(C)C)c1`, for which the inhibition was 1%.

In the case of `COc1ccccc1CC(=O)Nc1ccc(F)cc1`, the inhibition was 10%.

Regarding `CCOC(=O)c1c(C)oc2ccc(OC(=O)c3ccc(C)cc3)cc12`, the inhibition is 0%.

Turning to `Cc1ccc(-c2nc3ccccc3s2)cc1NC(=O)c1cc(I)ccc1Cl`, the inhibition was 15%.

Consider `CC(=O)Nc1ccc(NS(=O)(=O)c2ccc(C)cc2C)cc1`, for which the inhibition is 2%.

Take `CCOc1ccccc1OCCOc1ccc(C)cc1C(C)(C)C`: the inhibition is 17%.

As for `Oc1c(Br)cc(Br)cc1/C=N/Nc1nnc2c(n1)[nH]c1ccccc12`, the inhibition is 2%.

For the molecule `Cc1nc2n(CC(=O)N3CCOCC3)c3ccccc3n2n1`, the inhibition was 1%.

Consider `Cc1ccc(S(=O)(=O)N2CCC(CN3C(=O)c4cccc5cccc(c45)C3=O)CC2)cc1`, for which the inhibition is 25%.

Consider `CCOC(=O)CC1(c2ccccc2)SC(NC(C)=O)=NN1C(C)=O` (configuration not stated), for which the inhibition is 0%.

With `COc1ccc(N2CCSC2c2ccco2)cc1` (configuration not stated), the inhibition was 0%.

As for `COc1ccc(-n2nc3cc(C)c(NC(=O)c4cc(Cl)ccc4Cl)cc3n2)cc1`, the inhibition was 35%.

As for `COc1ccc(Br)cc1CNC12CC3CC(CC(C3)C1)C2`, the inhibition is 6%.

Turning to `Cc1ccc(C)n1-c1ccc(CC(=O)O)cc1`, the inhibition was 47%.

As to `CC1=NN(C(=O)c2cccc(O)c2)C(O)(c2ccc(Br)cc2)C1` (configuration not stated), the inhibition is 8%.

For `Cc1ccc(NC(=O)c2cccc([N+](=O)[O-])c2)cc1C`, the inhibition is 1%.

For the molecule `O=Cc1ccc(OCc2ccc([N+](=O)[O-])cc2)cc1`, the inhibition is 16%.

With `Cc1cc(C=C2C(=O)NC(=S)NC2=O)c(C)n1-c1ccc(Cl)c(Cl)c1`, the inhibition was 55% (active).

For the molecule `COC(=O)c1c(C)oc2ccc(OS(C)(=O)=O)cc12`, the inhibition is 0%.

Take `CCc1nnc(NC(=O)Nc2ccc(Cl)cc2)s1`: the inhibition was 10%.

As to `O=C(NNC(=O)c1sc2ccccc2c1Cl)Nc1ccc(Cl)cc1`, the inhibition was 14%.

`Cc1cc(C)c(C(N)=O)c(Nc2ccccc2)n1`: the inhibition was 5%.

For the molecule `CC1=NN(c2ccc(S(N)(=O)=O)cc2)C(=O)/C1=C\c1ccc(-c2ccc(Cl)cc2)o1`, the inhibition is 43%.

Regarding `O=C1NC(=O)C(=Cc2cccn2-c2ccc(Cl)cc2)C(=O)N1`, the inhibition is 57% (active).

Take `CC(C)COc1ccc(/C=C2\SC(=S)NC2=O)c2ccccc12`: the inhibition was 51% (active).

Regarding `Cc1cccnc1NS(=O)(=O)c1cc(Cl)ccc1Cl`, the inhibition was 10%.

As to `CCCCNc1ccc2c3c(cc(=O)n2C)-c2ccccc2C(=O)c13`, the inhibition is 8%.

In the case of `O=C(Cc1ccc(Cl)cc1)Nc1ccc2oc(-c3ccccc3Cl)nc2c1`, the inhibition is 54% (active).

In the case of `C/C(=N\Nc1ccc([N+](=O)[O-])cc1)c1ccc([N+](=O)[O-])o1`, the inhibition was 8%.

Turning to `COc1ccc(C)cc1NC(=O)C(=O)NCc1ccncc1`, the inhibition was 55% (active).

For the molecule `COc1ccc(/C=C2\SC(=NCc3ccccc3)N(Cc3ccccc3)C2=O)cc1C(=O)O`, the inhibition is 23%.

Take `Cc1ccc(-n2nc3cc(C)c(NC(=O)c4cccc([N+](=O)[O-])c4C)cc3n2)cc1`: the inhibition is 51% (active).

In the case of `COc1ccccc1C/C(N)=N/OC(=O)Cc1ccc(Cl)cc1`, the inhibition is 22%.

For `Cc1ccc(OCCOC(=O)Nc2ccc(Cl)c(Cl)c2)cc1`, the inhibition was 46%.

Consider `CC1=NN(c2ccc(C)cc2)C(=O)/C1=C/c1ccc(-c2ccc(Cl)c(C(=O)O)c2)o1`, for which the inhibition was 24%.

For `COc1ccc(C(=O)N/C(=C\c2cc(OC)c(OC)cc2[N+](=O)[O-])C(=O)Nc2ccc(C)cc2C)cc1`, the inhibition was 18%.

Consider `O=[N+]([O-])c1ccc2nc3c([nH]c4ccccc43)c(N3CCOCC3)c2c1`, for which the inhibition is 6%.

As to `COc1ccc(C(=O)Nc2sc3c(c2C(N)=O)CCCCCC3)cc1OC`, the inhibition is 0%.

Turning to `Cc1cc2nn(-c3ccccc3)nc2cc1NC(=O)/C=C/c1ccc(Cl)cc1`, the inhibition was 54% (active).

Turning to `Oc1ccc(Nc2nc(-c3ccc(Br)cc3)cs2)cc1`, the inhibition was 21%.

For `CCOc1ccc(C(=O)Nc2ccc(-c3nc4cc(C)ccc4o3)cc2)cc1Cl`, the inhibition is 12%.

With `N#Cc1c(-c2cccc(Br)c2)c(C#N)c2nc3ccccc3n2c1N`, the inhibition is 9%.

Regarding `CCN(CC)S(=O)(=O)c1ccc(-c2ccc(S(=O)(=O)N(CC)CC)cc2)cc1`, the inhibition was 11%.

In the case of `N#C/C(=C\c1ccccc1[N+](=O)[O-])c1nc(-c2cc3cc([N+](=O)[O-])ccc3oc2=O)cs1`, the inhibition was 52% (active).

`Cc1oc(C(C)(C)C)cc1C(=O)Nc1cccc(O)c1`: the inhibition was 1%.

Regarding `CCN(CC)C(=O)c1sc(NC(=O)c2cc(Cl)ccc2OC)c(C#N)c1C`, the inhibition is 7%.

Consider `CCOc1cc(C(=S)N2CCOCC2)cc(Br)c1O`, for which the inhibition is 13%.
